The whole screen tested about 310,000 compounds, of which about 2,200 (0.71%) showed an effect of 50% or more. The effect is printed as a negative number. For the sample, strong results were picked, then their nearest neighbours and some compounds at random.
biological target: human ether-à-go-go-related gene (hERG) potassium channel (human, UniProt Q12809); test: primary screen, population patch clamp on CHO cells stably expressing hERG; higher = less effect of the substance
Sequence (Q12809 whole entry, looked up): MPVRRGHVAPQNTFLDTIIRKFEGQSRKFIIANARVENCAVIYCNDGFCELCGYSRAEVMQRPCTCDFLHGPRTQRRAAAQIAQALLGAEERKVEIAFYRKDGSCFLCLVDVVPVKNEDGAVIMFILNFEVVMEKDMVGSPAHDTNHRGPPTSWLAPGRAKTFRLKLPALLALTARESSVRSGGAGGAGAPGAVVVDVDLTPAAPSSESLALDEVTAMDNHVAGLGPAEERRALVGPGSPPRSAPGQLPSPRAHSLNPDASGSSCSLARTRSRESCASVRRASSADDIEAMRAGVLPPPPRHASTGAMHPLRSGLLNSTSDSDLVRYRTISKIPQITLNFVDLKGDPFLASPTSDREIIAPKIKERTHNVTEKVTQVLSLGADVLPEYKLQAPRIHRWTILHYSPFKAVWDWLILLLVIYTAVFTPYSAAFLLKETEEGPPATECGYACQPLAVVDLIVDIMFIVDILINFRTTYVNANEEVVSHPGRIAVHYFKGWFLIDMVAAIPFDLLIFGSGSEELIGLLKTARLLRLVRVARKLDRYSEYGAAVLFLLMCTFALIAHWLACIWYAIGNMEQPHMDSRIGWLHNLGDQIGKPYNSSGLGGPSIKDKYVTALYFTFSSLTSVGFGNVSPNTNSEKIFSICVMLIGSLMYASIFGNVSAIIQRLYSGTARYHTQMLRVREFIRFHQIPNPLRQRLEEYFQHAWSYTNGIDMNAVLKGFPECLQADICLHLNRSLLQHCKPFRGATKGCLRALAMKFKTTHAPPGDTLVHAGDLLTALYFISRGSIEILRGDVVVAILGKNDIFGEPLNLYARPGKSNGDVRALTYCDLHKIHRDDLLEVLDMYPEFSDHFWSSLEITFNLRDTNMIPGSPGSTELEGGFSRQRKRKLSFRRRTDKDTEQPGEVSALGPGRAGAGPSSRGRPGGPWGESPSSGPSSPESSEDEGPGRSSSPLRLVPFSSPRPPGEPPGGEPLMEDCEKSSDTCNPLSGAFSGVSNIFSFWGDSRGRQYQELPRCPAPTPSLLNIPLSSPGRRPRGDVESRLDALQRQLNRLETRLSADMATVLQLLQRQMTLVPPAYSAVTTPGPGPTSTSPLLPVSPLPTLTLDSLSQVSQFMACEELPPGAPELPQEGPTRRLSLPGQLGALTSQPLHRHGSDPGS

**Q.** How did the “hERG current change (%, negative = inhibition) at 1uM” value turn out when Cc1cc(=O)n2nc(N3CCC(C(=O)NCC(C)c4ccccc4)CC3)sc2n1 (stereo not drawn) was run?
**A.** The value was 11.7%.

**Q.** With COc1cc(C2NC(=O)C(C#N)=C(S)N2c2ccc(C)cc2)ccc1OC(C)C (stereo not drawn) as the compound, how does the “hERG current change (%, negative = inhibition) at 1uM” value read?
**A.** The value was 9.81%.

**Q.** For COc1ccc2[nH]cc(C(=O)CN(C)CCc3ccc(OC)c(OC)c3)c2c1, which “hERG current change (%, negative = inhibition) at 1uM” value is on record?
**A.** Its value is -60.6%.

**Q.** Which “hERG current change (%, negative = inhibition) at 1uM” value does the source give for COc1ccccc1-n1c(O)c(/C=C2\C=Nc3ccccc32)c(=O)[nH]c1=O here?
**A.** Its value is 11.9%.

**Q.** For OC(COc1ccccc1)CN1CCCC1 (stereo not drawn), which “hERG current change (%, negative = inhibition) at 1uM” value is on record?
**A.** Its value is 9.18%.

**Q.** With CCOc1ccc(S(=O)(=O)N2CCC(C(=O)N3CCN(c4ccccc4F)CC3)CC2)cc1C as the compound, how does the “hERG current change (%, negative = inhibition) at 1uM” value read?
**A.** The value was -1.32%.

**Q.** With CC1CCCCN1C(=O)Nc1cccc(C(F)(F)F)c1 (stereo not drawn) as the compound, how does the “hERG current change (%, negative = inhibition) at 1uM” value read?
**A.** The value was 9.57%.

**Q.** Cc1cccn2c(=O)c3cc(C(=O)NCCN4CCOCC4)c(=N)n(Cc4ccc(F)cc4)c3nc12 was tested. Which “hERG current change (%, negative = inhibition) at 1uM” value did it give?
**A.** Its value is -13.3%.

**Q.** Which “hERG current change (%, negative = inhibition) at 1uM” value does the source give for CCCCNC(=O)c1cc2c(=O)n3cccc(C)c3nc2n(Cc2ccccc2)c1=N here?
**A.** The value was -80.7%.

**Q.** With N#Cc1ccc(CN2CCN(C(=O)CCNS(=O)(=O)c3ccc(F)c(F)c3)CC2)cc1 as the compound, how does the “hERG current change (%, negative = inhibition) at 1uM” value read?
**A.** Its value is -62.3%.

**Q.** For Cc1cccc(COc2coc(CN3CCN(C(=O)c4ccco4)CC3)cc2=O)c1, which “hERG current change (%, negative = inhibition) at 1uM” value is on record?
**A.** Its value is -7.28%.

**Q.** With O=C(OCc1cc(=O)n2c(n1)sc1ccccc12)c1ccc(O)cc1O as the compound, how does the “hERG current change (%, negative = inhibition) at 1uM” value read?
**A.** Its value is 7.81%.

**Q.** Which “hERG current change (%, negative = inhibition) at 1uM” value does the source give for COc1ccc(C(CCN2CCCCC2)c2c(O)cc(OC)cc2OC)cc1 (stereo not drawn) here?
**A.** The value was -71.3%.

**Q.** With CCn1c2ccc(F)cc2c2nc3ccccc3nc21 as the compound, how does the “hERG current change (%, negative = inhibition) at 1uM” value read?
**A.** The value was 10.2%.

**Q.** How did the “hERG current change (%, negative = inhibition) at 1uM” value turn out when C/C(=N/O)c1ccc2c(c1)OCCOCCOc1cc(/C(C)=N/O)ccc1OCCOCCO2 was run?
**A.** The value was -79.7%.

**Q.** With CC(=O)Nc1ccc(S(=O)(=O)N2CCN(C34CC5CC(CC(C5)C3)C4)CC2)cc1 as the compound, how does the “hERG current change (%, negative = inhibition) at 1uM” value read?
**A.** Its value is 3.31%.

**Q.** For CCn1cc(CN2CCC(n3nccc3NC(=O)c3cccc(F)c3)CC2)cn1, which “hERG current change (%, negative = inhibition) at 1uM” value is on record?
**A.** The value was 6.11%.

**Q.** How did the “hERG current change (%, negative = inhibition) at 1uM” value turn out when COc1ccc(CN(C(=O)CN2C(=O)c3ccccc3S2(=O)=O)C(C(=O)NCC2CCCO2)c2ccncc2)cc1 (stereo not drawn) was run?
**A.** The value was 0.0687%.

**Q.** How did the “hERG current change (%, negative = inhibition) at 1uM” value turn out when CCOc1cc(N2CCOCC2)c(OCC)cc1NC(=O)Cn1nc(C)c([N+](=O)[O-])c1C was run?
**A.** The value was 6.15%.

**Q.** For CCOC(=O)C1(CC2CCCCO2)CCN(Cc2ccc(OC)cc2F)CC1 (stereo not drawn), which “hERG current change (%, negative = inhibition) at 1uM” value is on record?
**A.** Its value is -19.8%.

**Q.** With COc1ccc(-[n+]2c(-c3ccccc3)cc(-c3ccccc3)cc2-c2ccccc2)cc1.[O-][Cl+3]([O-])([O-])[O-] as the compound, how does the “hERG current change (%, negative = inhibition) at 1uM” value read?
**A.** The value was -29.2%.

**Q.** Which “hERG current change (%, negative = inhibition) at 1uM” value does the source give for CN(CCCNC(=O)C1CCC(=O)N1Cc1ccccc1Cl)c1ccccc1 (stereo not drawn) here?
**A.** The value was 19.2%.

**Q.** With CCOC(=O)N1CCC(N2C(=O)c3ccccc3C2Nc2ccccc2C)CC1 (stereo not drawn) as the compound, how does the “hERG current change (%, negative = inhibition) at 1uM” value read?
**A.** The value was -8.54%.

**Q.** How did the “hERG current change (%, negative = inhibition) at 1uM” value turn out when COc1ccccc1Nc1c2ccccc2nc2ccccc12 was run?
**A.** The value was -18.4%.

**Q.** Which “hERG current change (%, negative = inhibition) at 1uM” value does the source give for O=C(c1ccco1)N1CCN(C(=O)C2CC(=O)N(c3ccccc3)C2)CC1 (stereo not drawn) here?
**A.** The value was -1.56%.

**Q.** For CCN(C(=O)CSc1ncnc2c1cnn2-c1ccccc1)C1CCS(=O)(=O)C1 (stereo not drawn), which “hERG current change (%, negative = inhibition) at 1uM” value is on record?
**A.** The value was 9.57%.

**Q.** For Nc1nc2ccc(-c3nc4ccccc4o3)cc2s1, which “hERG current change (%, negative = inhibition) at 1uM” value is on record?
**A.** The value was 11.2%.

**Q.** Which “hERG current change (%, negative = inhibition) at 1uM” value does the source give for CCN1CCN(C(=O)C2CCN(Cc3nc(-c4cccc(Cl)c4)oc3C)CC2)CC1 here?
**A.** The value was -21%.

**Q.** With O=C(O)C(=O)O.c1ccc(-c2ccccc2OCCCN2CCCCCC2)cc1 as the compound, how does the “hERG current change (%, negative = inhibition) at 1uM” value read?
**A.** Its value is -52.7%.

**Q.** NC(=O)C1CCN(C(=O)N2c3ccccc3Sc3ccccc32)CC1 was tested. Which “hERG current change (%, negative = inhibition) at 1uM” value did it give?
**A.** Its value is 0.149%.

**Q.** For Cc1cc(S(=O)(=O)Nc2ccc(C(=O)NCCCN3CCOCC3)cc2)ccc1F, which “hERG current change (%, negative = inhibition) at 1uM” value is on record?
**A.** Its value is 19.8%.

**Q.** Which “hERG current change (%, negative = inhibition) at 1uM” value does the source give for COc1ccc(S(=O)(=O)N2CCCCCC2)cc1C(=O)N(C)Cc1ccccc1F here?
**A.** The value was 6.9%.

**Q.** How did the “hERG current change (%, negative = inhibition) at 1uM” value turn out when CCOC(=O)c1sc(NC(=O)c2ccc(OC)cc2)nc1C was run?
**A.** Its value is 15.9%.

**Q.** Which “hERG current change (%, negative = inhibition) at 1uM” value does the source give for CCC(C)(C(=O)NC1CCCCC1)N(C)C(=O)c1ccccn1 (stereo not drawn) here?
**A.** The value was 4.4%.

**Q.** With O=C(/C=C/c1ccc(-c2ccccc2)o1)c1ccccc1 as the compound, how does the “hERG current change (%, negative = inhibition) at 1uM” value read?
**A.** The value was 10.1%.

**Q.** Which “hERG current change (%, negative = inhibition) at 1uM” value does the source give for Cl.c1ccc(OCCN2C3=NCCN3c3ccccc32)cc1 here?
**A.** Its value is -51.5%.

**Q.** Which “hERG current change (%, negative = inhibition) at 1uM” value does the source give for CCSCc1nnc(SCC(=O)c2ccc(OC)cc2)n1C here?
**A.** Its value is 2.03%.

**Q.** With Cc1nc(COc2ccc(C(=O)NCc3ccccc3CN3CCCCC3)cc2)cs1 as the compound, how does the “hERG current change (%, negative = inhibition) at 1uM” value read?
**A.** Its value is -10.6%.

**Q.** For Cc1cc(C)cc(OCC(=O)Nc2ccc3c(c2)OCCO3)c1, which “hERG current change (%, negative = inhibition) at 1uM” value is on record?
**A.** The value was 15.5%.

**Q.** With CC(=O)N1CCN(C(=O)C2(NC(=O)Nc3ccccc3Cl)CCCCC2)CC1 as the compound, how does the “hERG current change (%, negative = inhibition) at 1uM” value read?
**A.** Its value is 14.2%.

**Q.** For O=C(C[n+]1cccc(NC(=O)c2ccccc2)c1)c1cccc([N+](=O)[O-])c1.[Br-], which “hERG current change (%, negative = inhibition) at 1uM” value is on record?
**A.** Its value is -39.6%.

**Q.** How did the “hERG current change (%, negative = inhibition) at 1uM” value turn out when Cl.Nc1ccc(-c2nc3c(ccc4ccccc43)[nH]2)cc1 was run?
**A.** Its value is 16.3%.

From article PMC4336329 (PLoS ONE, 2015)
